Records with an inconclusive call do not appear. Unmarked numbers belong to inactive results. Activity calls are given as the source filed them. Calls follow the shape of the dose curve; as a rule, active = well fitted inhibition curve with a large enough effect; inconclusive = small, poorly fitted or top-dose-only effect; inactive = flat fitted curve, though single readings scatter.
% is scaled to controls: 0 for no effect and ±100 for the full control effect.

For the assay, the target named is Calcium and integrin-binding protein 1 (Homo sapiens) (UniProt Q99828). Kind of assay: Primary qHTS for Identification of Calcium Integrin Binding Protein 1 (CIB1) Competitor (AID 1508620).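 Also: GST tagged CIB1 binding a fluorescein labelled alphaIIb integrin peptide tracer; top concentration of the series differs between compounds.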 Conditions: CIB1-GST / FITC-alphaIIb peptide fluorescence polarization; series mostly up to 57.7 µM; activity change, negative = inhibition: at the top concentration. From the text: Assay Provider: Ulhas P. Naik, PhD Sidney Kimmel Medical College Thomas Jefferson University, Philadelphia, PA Primary function of platelets is to maintain hemostasis. At the site of vascular injury, platelets adhere to adhesive proteins such as collagen and von Willebrand factor. Adherent platelets are activated and generate soluble platelet agonists such as thrombin, ADP and thromboxane A2. Following exposure of circulating platelets to these agonists, results in platelet shape change, granule secretion and activation of platelet integrin alphaIIb-beta3. Ligand binding to activated integrin alphaIIb-beta3 triggers outside-in signaling, leading to platelet aggregation, stabilization of platelet plug, and clot retraction. Upon atherosclerotic plaque rupture also causes platelet plug formation, which underlies a number of cardiovascular diseases such as myocardial infraction and stroke. A number of anti-platelet drugs such as aspirin, clopidogrel, prasugrel, vorapaxar, and eptifibatide are currently available to prevent the thrombotic complications. However, these anti-platelet agents have several limitations including inherent variability in individual responses, developing resistance, and serious bleeding side effects. For these reasons they are not suitable for long-term protection. Based on the experiences with current anti-platelet drugs, it appears that the most useful therapeutic approach is to intersect the secondary responses such as integrin outside-in signaling or recruitment of platelets by TxA2 and secreted ADP. Compounds, which can largely preserve the primary hemostatic function of platelets but inhibit secondary response will be most desired therapeutic agents for treatment of cardiovascular disease. CIB1 is a calcium integrin binding protein, which specifically interact with the alphaIIb subunit of integrin alphaIIb-beta3. Binding of CIB1 to alphaIIb regulates the outside-in signaling in platelets, which is needed for thrombus stabilization and thrombus growth. […] Therefore, we propose that discovery of a small molecule that can prevent the association of CIB1 and alphaIIb-beta3 will be a potential anti-platelet agent that can block the thrombus formation without undue effect on hemostasis. Reference: [1] Naik MU, Nigam A, Manrai P, et al. CIB1 deficiency results in impaired thrombosis: the potential role of CIB1 in outside-in signaling through integrin alpha IIb beta 3. J Thromb Haemost.
Calcium and integrin-binding protein 1 (Homo sapiens), sequence (Q99828 whole entry, looked up): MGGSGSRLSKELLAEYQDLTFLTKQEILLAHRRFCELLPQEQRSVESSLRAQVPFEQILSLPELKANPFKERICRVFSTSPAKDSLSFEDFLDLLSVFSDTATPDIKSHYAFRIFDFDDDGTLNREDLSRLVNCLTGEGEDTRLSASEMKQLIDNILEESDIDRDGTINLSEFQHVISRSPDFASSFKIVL
PROTOCOL TABLES SEQUENCE No. (1, 2, 3, etc.); […] (e.g., Cells, Incubation, Reagent, etc.); VALUE and DESCRIPTION. 1; Reagent; 3 uL; Protein or buffer (4/3x) 2; Compound; 46 nL; Control inhibitor / compound library 3; Time; 15 min; Room temperature incubation 4; Reagent; 1 uL; Fluorescent labeled peptide (4x) 5; Time; 1000 rpm; Centrifuge 6; Time; 15 min; Room temperature incubation 7; Detection; Ex 480/ Em 540; ViewLux Fluorescence Read NOTES (numbers refer to sequence above) 1; Protein Mixture: C1B1-GST (final concentrations of 1 uM). […] 3; Room temperature incubation. 4; Fluorescent Labeled Peptide: FITC-aIIb (final concentration of 100 nM). Sequence of alphaIIb peptide: Acetyl-[…]-FITC (purity is 95.83%). 5; Centrifuge 1000 rpm (164 g) for 15 seconds. 6; Room temperature incubation. 7; ViewLux Fluorescent Polization Read: excitation = 480(20) / emission = 540(25) S and P; FITC Dichroic mirror.
On the technique in general: In qHTS, concentration-response curves come from the screen itself.
Regarding `NCCc1ccc(O)c(O)c1`, the result was inactive.

For the compound `COc1cc2c(cc1OC)CN(CCc1ccc(NC(=O)c3cccc4c(=O)c5cccc(OC)c5[nH]c34)cc1)CC2`, the result was inactive.

Turning to `Cc1[nH]c(=O)c(C#N)cc1-c1ccc2nccn2c1`, the outcome was inactive.

For the compound `O=c1ncn2nc(Sc3ccc(F)cc3F)ccc2c1-c1c(Cl)cccc1Cl`, the “activity change, negative = inhibition” value is -4.72%.

With `CCc1ccc(CCOc2ccc(CC3SC(=O)NC3=O)cc2)nc1` (stereo not given), the outcome was inactive.

Consider `Fc1ccc(Cl)cc1-c1nc(Nc2ccncc2)c2nccnc2n1`, for which the “activity change, negative = inhibition” value was -8.4%.

Turning to `Cc1ccccc1C(C(=O)NC1CCCC1)N(C(=O)Cn1cnc2ccccc21)c1cccc(F)c1` (stereo not given), the “activity change, negative = inhibition” value was -7.81%.

For `CNC[C@H](O)c1cccc(O)c1`, the result was inactive.

`Cc1ccc(-n2nc(C(C)(C)C)cc2NC(=O)Nc2ccc(OCCN3CCOCC3)c3ccccc23)cc1`: the “activity change, negative = inhibition” value was -17.2%.

Regarding `O=C1CCC(N2C(=O)c3ccccc3C2=O)C(=O)N1` (stereo not given), the “activity change, negative = inhibition” value is 1.56%.

With `Cc1c(CCOc2ccc(C(=O)O)cc2)c2cc(Cl)ccc2n1C(c1ccccc1)c1ccccc1`, the “activity change, negative = inhibition” value was -2.23%.

For `CCOc1cc(C(=O)Nc2ccc(Cl)c(-c3nc4ccccc4[nH]3)c2)cc(OCC)c1OCC`, the outcome was inactive.

Consider `CCCCNc1cc(C(=O)O)cc(S(N)(=O)=O)c1Oc1ccccc1`, for which the result was inactive.

With `CC1(C)Cc2c(-c3ccccc3)c(-c3ccc(Cl)cc3)c(CC(=O)O)n2C1`, the outcome was inactive.

For the compound `NC(=O)c1cnccn1`, the outcome was inactive.

In the case of `CCCS(=O)(=O)Nc1ccc(F)c(C(=O)c2c[nH]c3ncc(-c4ccc(Cl)cc4)cc23)c1F`, the result was inactive.

On to `Cc1cccc(-c2nn(C(=S)Nc3ccccc3)cc2-c2ccnc3ccccc23)n1`, for which the “activity change, negative = inhibition” value was -4.56%.

On to `CCCc1nn(C)c2c(=O)[nH]c(-c3cc(S(=O)(=O)N4CCN(C)CC4)ccc3OCC)nc12`, for which the result was inactive.

As for `Cn1cc(-c2ccc3nnc(C(F)(F)c4ccc5ncccc5c4)n3n2)cn1`, the result was inactive.

On to `O=C(Nc1nc2ccccc2n1CCN1CCOCC1)c1cccc([N+](=O)[O-])c1`, for which the “activity change, negative = inhibition” value was -14.6%.

Regarding `CC(c1cc2ccccc2s1)N(O)C(N)=O` (stereo not given), the result was inactive.

`CCCC(CCC)C(=O)O`: the result was inactive.

Turning to `CCc1cc(Nc2nccc(-c3c(-c4ccc(OC)c(C(=O)Nc5c(F)cccc5F)c4)nc4ccccn34)n2)c(OC)cc1N1CCC(N2CCN(S(C)(=O)=O)CC2)CC1`, the outcome was inactive.

Consider `CN(C)C(=O)c1ccc(S(=O)(=O)c2ccc(NC(=O)[C@@](C)(O)C(F)(F)F)c(Cl)c2)cc1`, for which the outcome was inactive.

On to `COc1ccccc1[C@H](c1cccc2ccccc12)[C@@](C)(C#N)C(=O)N1CCC(c2cccc(C(F)(F)F)c2)CC1`, for which the “activity change, negative = inhibition” value is 1.94% [at 114 µM].

For `COCC(=O)NCC=Cc1ccc2ncnc(Nc3ccc(Oc4ccc(C)nc4)c(C)c3)c2c1`, the “activity change, negative = inhibition” value is 0.999%.

Consider `CCOc1ccn(-c2ccc(F)cc2)c(=O)c1C(=O)Nc1ccc(Oc2ccnc(N)c2Cl)c(F)c1`, for which the outcome was inactive.

On to `CCn1c(-c2nonc2N)nc2cnc(Oc3cccc(NC(=O)c4ccc(OCCN5CCOCC5)cc4)c3)cc21`, for which the “activity change, negative = inhibition” value was -2.22%.

As to `CCC(C)N(C)C(=O)c1cc2ccccc2c(-c2ccccc2Cl)n1` (stereo not given), the “activity change, negative = inhibition” value was -2.03%.

For the compound `COc1ccc2nc(S(=O)Cc3ncc(C)c(OC)c3C)[nH]c2c1` (stereo not given), the “activity change, negative = inhibition” value was -28.1% [at 114 µM].

For `COc1cc(F)c(F)c(Nc2ccc(I)cc2F)c1NS(=O)(=O)C1(C[C@H](O)CO)CC1`, the result was inactive.

As to `COc1ccc(COc2cc3oc(=O)c4cc(C(C)O)ccc4c3cc2OC)cc1` (stereo not given), the “activity change, negative = inhibition” value was 0.909%.

Turning to `Nc1nccc(-c2ccc3noc(-c4ccc(Cl)cc4)c3c2)n1`, the “activity change, negative = inhibition” value is 1.69%.

Regarding `CCc1cncnc1N1CCN(Cc2nc3ccc(C(F)(F)F)cc3[nH]2)CC1`, the result was inactive.

Take `Nc1ncnc2nc(-c3ccc(N4CCOCC4)nc3)cc(-c3cccc(Br)c3)c12`: the “activity change, negative = inhibition” value is -1.49%.

Turning to `N[C@@H]1CONC1=O`, the outcome was inactive.

As for `CC(C)OC(=O)C1=CN(C(=O)c2ccc(F)c(F)c2)CC(C)(C)c2c1[nH]c1ccccc21`, the result was inactive.

Turning to `OC(CCN1CCCCC1)(c1ccccc1)C1CC2C=CC1C2` (stereo not given), the result was inactive.

Turning to `Cc1[nH]c(=O)c(C#N)cc1-c1ccncc1`, the outcome was inactive.

As for `CCOc1cc(C=C2C(=O)N(c3ccccc3)N=C2C)cc(Cl)c1OCC(=O)OC`, the “activity change, negative = inhibition” value was -19.1%.

(Values after PubChem BioAssay (NCATS).)
